Data taken from ChEMBL document CHEMBL4513216, “Probing the Open Global Health Chemical Diversity Library for Multistage-Active Starting Points for Next-Generation Antimalarials” (ACS Infect Dis, 2020).
The campaign covered roughly 68,000 compounds. About 2,700 (4%) showed an effect of 50% or more. This is one part of a sample in which strong results are shown more often than they occur.

System: Plasmodium berghei
Test: Screen against P. berghei liver stage (PbLuc), transformed with Luciferase, at 2uM
Format: functional, HepG2
Details: tested at 2 uM

Structure (SMILES)	INHIBITION [%]
Cn1cccc1CN1CCC2(CCCN(C(=O)c3cccnc3)C2)CC1	61.08
CN(C)c1nc2c(c(=O)[nH]1)CCN(C(=O)c1c[nH]c(=O)c(Cl)c1)C2	33.9
CN1CCN(C(=O)C2CCCN(c3cccnn3)C2)CC1 (configuration not stated)	59.49
CCC[C@H]1CN(CCOC)C[C@@H]1NC(=O)Cn1cc(C)cn1	-17.99
Cc1cc(NC(=O)N(CCC#N)CCCN(C)C)ccc1F	-11.32
O=C(NCC(O)(c1cccs1)C1CC1)NC1CCCCC1 (configuration not stated)	-11.54
Cc1cc(C(=O)N2CC[C@@H]3CN(CCC(C)C)S(=O)(=O)[C@@H]3CC2)no1	36.44
CN(C)C(=O)c1cccc(CN2CCOC(Cn3cncn3)C2)c1 (configuration not stated)	74.35
Cc1nnc(C(C)NCC2(c3c(F)cccc3F)CCCC2)o1 (configuration not stated)	50.9
COc1cccc(CN2CCCCCC2c2cccs2)c1O (configuration not stated)	4.47
O=C1CC(NS(=O)(=O)c2ccc(F)c(Cl)c2)CN1 (configuration not stated)	-15.08
Cc1nnc(SCCC(=O)N(C)Cc2ccc(Cl)s2)[nH]1	55.36
O=C(NC(c1ccc(Cl)cc1)c1cccnc1)C1CC1 (configuration not stated)	-58.01
Nc1cc(N2CCCC2c2cnccn2)ncn1 (configuration not stated)	30.38
CN(C)c1ccc(CN2C[C@@H]3CC[C@H]2CN(C2CCOCC2)C3)cn1	25.52
CN(C)Cc1cnc2n1CCN(C(=O)Cc1ccc(F)cc1)CC2	8.41
COCCn1cnc2ccc(NC(=O)CCCn3cccn3)cc2c1=O	52.05
COCCNc1ncc(-c2cc(C)no2)c(-c2ccco2)n1	-29.24
COc1cccc(-c2cc(NCCO)nc3[nH]ccc23)n1	0.51
Cn1c(CNc2c(F)cccc2-n2cccn2)cc(=O)n(C)c1=O	32.14
CC(=O)Nc1ccc(C(=O)NCCCn2cccc2)cc1	30.58
CC(Cc1ccccc1F)C(=O)Nc1ccc(OCCC(N)=O)cc1 (configuration not stated)	-11.88

Structure (SMILES)	INHIBITION [%]
CCn1cncc1CN(Cc1ccc(OC)cc1OC)CC1CCCO1 (configuration not stated)	33.64
CC(C)N(C)Cc1cncc2c1CCN(Cc1ccoc1)C2	1.81
CCn1c(C)nnc1CN(C)C1CCN(CCn2cccn2)C1 (configuration not stated)	-53.72
Cc1ccc(-c2noc(CN3CCOC(CN(C)C)C3)n2)cc1F (configuration not stated)	-19.76
Cn1ncc2c(NCCOCc3ccccc3)nc(C3CCCC3)nc21	-19.29
O=S1(=O)C[C@@H]2[C@H](C1)N(Cc1cccc(O)c1)CCN2CC1CC1	59.94
Cc1cnc(C(=O)N2C[C@@H]3CC[C@H]2CN(c2cnccn2)C3)cn1	53.98
CN1CCCC[C@@H]2[C@H]1[C@@H](c1ccccc1)CCN2S(=O)(=O)N1CCCC1	49.9
CCC(CCN)n1ccc(C(F)(F)F)n1 (configuration not stated)	-31.71
Cc1cnc(N2CCC3(CCCN3C(=O)c3ccco3)CC2)nc1	26.01
Cc1ccc2c(c1)C1(CCNCC1)CN2C(=O)CN(C)C	15.58
Cc1cc(C)c(CNC(=O)c2ccc3c(c2)CCC3)c(=O)[nH]1	58.52
COc1cccc(S(=O)(=O)NC(=O)COC2CCCCC2)c1	-1.02
COc1ccc(-n2cc3nc(N4CCCC4)[nH]cc-3c2=O)cc1Cl	26.03
O=C(Nc1ccccc1)[C@H]1O[C@H](CCN2CCNCC2)CC[C@@H]1O	51.81
CN(C)c1cc2c(nn1)CCN(C(=O)c1cc3c(s1)CCCC3)C2	28.39
CN(C(=O)c1ccc(C#N)cc1)c1nnc(C2CCOC2)s1 (configuration not stated)	-7.22
COCC(=O)N1C[C@H]2CN(Cc3csc(C)n3)C(=O)[C@H]2C1	-6.13
COCCn1ccc(=O)c(OCC(=O)Nc2cccc(Cl)c2)c1C	6.41
CC(C)S(=O)(=O)N1CCCC(c2nccn2Cc2cccnc2)C1 (configuration not stated)	-7.66
CCN1CCCN(C(=O)c2cnc(OC(C)C)c(Cl)c2)CC1	-16.16
O=C(c1cccnc1)N1CCN(c2ccnc3ccsc23)CC1	4.52

Structure (SMILES)	INHIBITION [%]
Cc1ccc(CN2C[C@H](OCC3CCN(C)CC3)[C@H]3COC[C@H]32)o1	-14.64
O=C(Cc1ccccc1)C1CCCN(Cc2cncn2C2CCCC2)C1 (configuration not stated)	19.75
CC(Cn1cccn1)NCc1csc(Cc2ccccc2)n1 (configuration not stated)	-44.51
Cn1cccc1CN(C(=O)Cc1cccs1)C1CC1	51.96
CCN1CCC(CC(=O)NCC(O)c2ccc3ccccc3c2)CC1 (configuration not stated)	52.08
O=C(c1cccnc1)N1CCC2(CC1)CCN(c1ccsc1)C2=O	-8.05
Cc1cc(N)cc(C2CN(Cc3cc[nH]n3)CCO2)n1 (configuration not stated)	26.14
c1cncc(CNc2ccccc2-c2nn[nH]n2)c1	27
CCC(=O)NCc1cc(Br)ccc1OC(F)F	43.8
C[C@@H]1CN(Cc2ccccc2)CCN1C(=O)NCc1nccs1	14.83
CCn1cc(S(=O)(=O)N2CCC3(CCCN(CC4CCC4)C3=O)C2)cn1 (configuration not stated)	13.58
Cn1cc(C(O)CNC(=O)c2cc(Br)ccc2Cl)cn1 (configuration not stated)	20.29
COCCNC(=O)NC1(c2ccccc2F)CC1	54.49
NC1CC(C(F)(F)F)=NC=C1c1ccccc1 (configuration not stated)	25.93
CSCc1noc(CN2CCC3(CC2)CC(=O)N(CC(C)C)C3)n1	10.61
O=C(c1ccoc1)N1CCO[C@]2(CCC[C@@H]2COCc2ccncc2)C1	35.48
COc1cc(N2C[C@H]3CCC[C@@H](CN4CCOCC4)[C@H]3C2)ncn1	36.75
CCCS(=O)(=O)N1C[C@@H]2C[C@H](C(=O)N3CCCC3)[C@H](C1)O2	22.71
OC(CN1CCN(CC(F)F)CC1)c1ccc(Br)cc1 (configuration not stated)	15.84
Cc1c(C(=O)NCCCS(C)(=O)=O)cccc1-c1ccccn1	3.63
CCOC(=O)N1CC2(CCNCC2)c2cc(Cl)ccc21	-12.43
O=C(N1CCCC(n2cncn2)C1)C1(c2ccccc2F)CCCC1 (configuration not stated)	-15.28

Structure (SMILES)	INHIBITION [%]
CN(C)C(=O)c1cn[nH]c1C1CCCN1Cc1nccn1C (configuration not stated)	11.2
NC(=O)c1cc(C2CCCN(Cc3ccc4c(c3)OCCO4)C2)n[nH]1 (configuration not stated)	-16.03
CCc1nc(C)ncc1C(=O)N1CCCC(n2nc(C)nc2C)C1 (configuration not stated)	36.92
O=C(NCC(=O)N1CCc2ccccc2C1)c1cnccn1	23.94
Cc1csc(N2CCN(Cc3cscn3)CC2C)n1 (configuration not stated)	-7.32
Cc1nccn1CCC1CCN(C(C)C)CC1	4.53
Cc1nc(-c2cc(C(=O)NCCN3CCOCC3)c3ccccn23)cs1	-40.36
Nc1cc2c(nn1)CCN(C(=O)CC1CCCCC1)C2	38.76
CN(C)C(=O)CN1CCOCC2(CCN(CC3CCOC3)CC2)C1 (configuration not stated)	82.53
O=C(Cc1ccccn1)N1CCC2(CCCN(CC3CCOCC3)C2)C1 (configuration not stated)	-16.36
O=C1N(c2ccsc2)CCC12CCCN(CC1CC1)C2 (configuration not stated)	7.77
CC(CNC(=O)c1cc(Cl)ccc1F)N1CCCC1 (configuration not stated)	50.94
c1ccc(COC[C@@H]2CCC[C@]23CN(Cc2nccs2)CCO3)nc1	17.24
Cc1nnc([C@H]2C[C@H]3OCC[C@H]3N(S(=O)(=O)C3CC3)C2)o1	50.32
CNC(=O)c1ccc(N(C)C2CCC2)nn1	67.28
NC(=O)NC(=O)C(c1ccccc1)N1CCN(Cc2ccsc2)CC1 (configuration not stated)	50.3
COCC1CC2(CCN(Cc3ccc(OC)cc3)CC2)CN1C(C)C (configuration not stated)	2.07
Cc1nc2c(c(NC3CC3)n1)CCN(C(=O)C1(C#N)CC1)CC2	-5.44
CNc1cc(C(=O)N2CCOC(C(=O)NC3CCCC3)C2)ccn1 (configuration not stated)	-5.76
CC(C)C(C(=O)N1CCCN(c2nccs2)CC1)n1cncn1 (configuration not stated)	15.47
Cn1cccc1C(=O)N1CCC2(CC1)CC(N1CCOCC1)C2	35.89
CN(C)CCn1c2c(ccc1=O)CCN(C(=O)c1ccoc1)CC2	17.31

Structure (SMILES)	INHIBITION [%]
COc1cc(N2C[C@@H]3COC[C@]3(COCc3cccc(C)n3)C2)ncn1	0.14
CC(C)c1nnc2n1CCN(C(=O)c1ccc3cc[nH]c3c1)C2	45.92
Cn1ccnc1-c1cn(CCCc2csc(N)n2)nn1	-21.39
COc1nccc(C(F)(F)F)c1C(=O)O	-16.59
COC1CC2(CCN(Cc3ccc4c(c3)OCO4)CC2)C1	69.22
CC(C)NC(=O)CC1[C@H]2CN(C(=O)Cc3ccccn3)C[C@@H]12 (some centres not stated)	33.39
COc1c(C)cnc(CNC(=O)CCOCC(C)C)c1C	5.17
c1cn(Cc2ccc(N3CCCN(C4CCCC4)CC3)nc2)cn1	4.63
Cc1nnc2n1CCN(C(=O)C(C)Oc1ccc(C#N)cc1)C2 (configuration not stated)	35.56
Cc1nc(C)n(CC2CCCCN2CC(=O)Nc2ccncc2)n1 (configuration not stated)	51.21
O=C(NCC1CCCO1)N1CCN(Cc2ccc3c(c2)CCO3)CC1 (configuration not stated)	78.42
OC1(CNc2ccc(F)cc2)CCNCC1	8.5
CN(C(=O)c1ccc[nH]1)C1CCC(NC(=O)OC(C)(C)C)CC1 (configuration not stated)	48.21
Cc1ccc(C(=O)N(Cc2ccccc2F)C2CC2)c(=O)[nH]1	-2.23
c1cc(-c2nnc(C3CCCN(CC4CCCCC4)C3)o2)ccn1 (configuration not stated)	29.48
COc1cccc(-n2nnc(C(=O)N3CCC(C(N)=O)CC3)c2C)c1	56.78
Cc1cc(N2CCC(O)(CN(C)C(=O)CCCN)C2)c2cnccc2n1 (configuration not stated)	-14.93
O=C(Nc1cccnc1-n1cc(Cl)cn1)C1CC1	-43.89
CC(C)(CNC1CCCN(Cc2ccccc2F)C1)CN1CCOCC1 (configuration not stated)	18.22
